The values that follow come from PubChem BioAssay (NCATS).

Results filed as inconclusive are left out. Activity calls are given as the source filed them. Calls follow the shape of the dose curve; as a rule, active = well fitted inhibition curve with a large enough effect; inconclusive = small, poorly fitted or top-dose-only effect; inactive = no such curve, though single readings can be large or run the other way.

Experiment [1] relates to Zika virus NS2B-NS3 protease (unlinked complex). Put plainly: Primary screen GU Rhodamine qHTS for Zika virus inhibitors: Unlinked NS2B-NS3 protease assay (AID 1347159). Also: nearly all actives have a fitted effect of over 60% in size. The method in brief:
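Buffer 10 mM Tris-HCl pH 8.0, 0.01% Tween 20. Unlinked protease 25 nM; compound preincubation 15 min, RT, protected from light. Substrate Rhod110, 1.5 microM; ~15% conversion in 15 min.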

For experiment [2], the system named is Zika virus NS2B-NS3 protease (linked construct). Put plainly: Primary screen NINDS Rhodamine qHTS for Zika virus inhibitors (AID 1347160). Also: nearly all actives have a fitted effect of over 55% in size. The method in brief:
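Aprotinin served as in-plate control. Conditions: 25 nM linked NS2B-NS3, pH 8.0 Tris buffer, titrated compounds, 15 min preincubation and 15 min reaction with 1.5 microM Rhod110 substrate at room temperature.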
On the technique in general: In qHTS, concentration-response curves come from the screen itself.
% is scaled to controls: 0 for no effect and ±100 for the full control effect.

Regarding `O=C(c1cccc(Cl)c1F)N1CCN(Cc2cccc(Nc3nccs3)n2)CC1`, the Potency result in experiment [1] and in experiment [2] was “inactive” throughout.

Regarding `NC(=O)[C@H](O[C@@H]1O[C@H](CO)[C@@H](O)[C@H](O)[C@H]1O)c1ccccc1`, the Potency entry in experiment [1] and in experiment [2] was “inactive” each time.

On to `O=C(O)c1ccc(OC2OC(CO)C(O)C(O)C2O)cc1` (stereo unspecified), for which the Potency result in experiment [1] and in experiment [2] was “inactive” in each case.

Take `C=C[C@H]1[C@H](O[C@@H]2O[C@H](CO)[C@@H](O)[C@H](O)[C@H]2O)OC=C(C(=O)OC)[C@H]1C[C@@H]1c2cc(O)c(O)cc2CCN1C(C)=O`: the Potency result in experiment [1] and in experiment [2] was “inactive” each time.

Turning to `c1cc(Nc2cc(C3CC3)[nH]n2)nc(Nc2ccc3nc[nH]c3c2)n1`, the Potency entry in experiment [1] and in experiment [2] was “inactive” in each case.

Turning to `CC[C@@](C)(Nc1ccnc(-c2c[nH]c3ncccc23)n1)C(=O)NCC(F)(F)F`, the Potency result in experiment [1] and in experiment [2] was “inactive” each time.

Regarding `CC1(C)CC(=O)C2=C(C1)NC(=S)NC2c1cccc(O)c1` (stereo unspecified), the Potency entry in experiment [1] and in experiment [2] was “inactive” in each case.

For `CC(=O)OC12COC1CC(O)C1(C)C(=O)C(O)C3=C(C)C(OC(=O)C(O)C(NC(=O)OC(C)(C)C)c4ccccc4)CC(O)(C(OC(=O)c4ccccc4)C21)C3(C)C` (stereo unspecified), the Potency result in experiment [1] and in experiment [2] was “inactive” each time.

Regarding `C/C=C1\[C@H](OC2OC(COC3OC(CO)C(O)C(O)C3O)C(O)C(O)C2O)OC=C(C(=O)OC)[C@H]1CC(=O)OCCc1ccc(O)cc1` (stereo partly specified), the Potency entry in experiment [1] and in experiment [2] was “inactive” in each case.

With `O=C(Nc1c(-c2cccs2)nc2ccccn12)c1ccc(Cl)cc1`, the Potency entry in experiment [1] and in experiment [2] was “inactive” each time.

Consider `COc1c2c(c(C)c3c1C(=O)OC3)OC1(C)CC(O)C34OC(OC)(OC3(C)C)C(O)CC4(C)C1C2` (stereo unspecified), for which the Potency entry in experiment [1] and in experiment [2] was “inactive” each time.

Turning to `O=C(CCCCN1CCOCC1)Nc1ccc(-c2cccnc2)cc1`, the Potency entry in experiment [1] and in experiment [2] was “inactive” in each case.

Consider `CC(=O)O[C@@H]1[C@@H](OC(=O)/C=C/c2ccccc2)[C@@H](OC(C)=O)[C@H](O[C@H]2[C@@H]3C=CO[C@@H](O[C@@H]4O[C@H](CO)[C@@H](O)[C@H](O)[C@H]4O)[C@@H]3[C@@]3(CO)O[C@@H]23)O[C@H]1C`, for which the Potency result in experiment [1] and in experiment [2] was “inactive” each time.

In the case of `Cc1ccc(-c2ccc3ncc4c(c3n2)n(C2CCN(C(=O)[C@H](C)O)CC2)c(=O)n4C)cn1`, the Potency result in experiment [1] and in experiment [2] was “inactive” throughout.

As for `CCN(Cc1cccnc1)C(=O)CN(c1ccc(OC)nc1)S(=O)(=O)c1ccccc1C`, the Potency result in experiment [1] and in experiment [2] was “inactive” each time.

For `Cc1cccc(C)c1OCc1cc(C(=O)N2CCC(c3ccncc3)CC2)no1`, the Potency result in experiment [1] and in experiment [2] was “inactive” in each case.

For the molecule `CNC(C)C(=O)NC(C(=O)N1CCCC1c1nc(C(=O)c2ccc(F)cc2)cs1)C1CCCCC1` (stereo unspecified), the Potency entry in experiment [1] and in experiment [2] was “inactive” each time.

For the molecule `CC(=O)OC1C(c2ccccc2)CCC(c2ccccc2)C1OC(C)=O` (stereo unspecified), the Potency result in experiment [1] and in experiment [2] was “inactive” throughout.

As for `CCNC(=O)Nc1ccc(-c2nc3c(c(N4CCOC[C@@H]4C)n2)CCN(c2ncccn2)C3)cc1`, the Potency result in experiment [1] and in experiment [2] was “inactive” throughout.

Turning to `C[C@@H]1O[C@@H](O[C@H]2[C@H](OC(=O)[C@]34CCC(C)(C)C[C@H]3C3=CCC5[C@@]6(C)C[C@H](O)[C@H](O[C@@H]7O[C@H](CO)[C@@H](O)[C@H](O)[C@H]7O)[C@@](C)(CO)C6[C@H](O)C[C@@]5(C)[C@]3(C)CC4)OC[C@H](O)[C@@H]2O)[C@H](O)[C@H](O)[C@H]1O[C@@H]1OC[C@@H](O)[C@H](O[C@@H]2OC[C@](O)(CO)[C@H]2O)[C@H]1O` (stereo partly specified), the activity change, negative = inhibition in experiment [1] is -1.32% [at 19.1 µM] (inactive); in experiment [2], 21.5% [at 10.7 µM] (inactive).

As for `C[C@@H]1N[C@H]2N(C1=O)c1ccccc1[C@@]2(O)C[C@@H]1C(=O)N[C@@H](C)c2nc3ccccc3c(=O)n21`, the Potency result in experiment [1] and in experiment [2] was “inactive” in each case.

Turning to `CC(C)S(=O)(=O)N[C@H]1CCOC[C@@H]1c1ccc(-c2ccc(C#N)s2)cc1`, the Potency entry in experiment [1] and in experiment [2] was “inactive” throughout.

Regarding `COc1cc(OC)c(/C=C/S(=O)(=O)Cc2ccc(OC)c(NCC(=O)O)c2)c(OC)c1`, the Potency entry in experiment [1] and in experiment [2] was “inactive” in each case.

`COc1cc(Br)c(S(=O)(=O)Nc2ccc(C(F)(F)F)c(O[C@@H]3CCN(C)C3)c2)cc1OC`: the Potency result in experiment [1] and in experiment [2] was “inactive” in each case.

With `COC(=O)c1ccccc1O[C@@H]1O[C@H](CO)[C@@H](O)[C@H](O)[C@H]1O[C@@H]1O[C@@H](C)[C@H](O)[C@@H](O)[C@H]1O`, the Potency result in experiment [1] and in experiment [2] was “inactive” throughout.

Consider `CN1CCN(c2ccc(C(=O)Nc3n[nH]c4ccc(Cc5cc(F)cc(F)c5)cc34)c(NC3CCOCC3)c2)CC1`, for which the Potency result in experiment [1] and in experiment [2] was “inactive” in each case.

Consider `COc1cc(O)cc(C)c1C(=O)O[C@@H]1[C@H](O)[C@@H](CO)O[C@H]1n1ccc(=O)[nH]c1=O`, for which the Potency entry in experiment [1] and in experiment [2] was “inactive” in each case.

As to `CC(=O)C=C=C1C(C)(C)CC(O[C@@H]2O[C@H](CO)[C@@H](O)[C@H](O)[C@H]2O)CC1(C)O` (stereo partly specified), the Potency result in experiment [1] and in experiment [2] was “inactive” in each case.
